# Hits are enriched below; roughly 10% of the tested compounds scored in any of these assays.
# Pf growth 96h – P. falciparum growth inhibition at 96 hour, primary screen for plastid delayed-death inhibitors. P. falciparum luciferase reporter growth, 96 h. Potency, µM (top dose mostly 28.7 µM), inactives show top-dose activity change, negative = inhibition, hits mostly inhibitors. 320,000 tested, 6.9% active. AID 504834; also: % is scaled to controls: 0 for no effect and ±100 for the full control effect
#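 P. falciparum expressing integrated firefly luciferase, in erythrocytes at 2% hematocrit, 0.05% parasitemia, incubated with compounds 96 h at 37 C, 5% CO2. Growth inhibition read as loss of luminescence; two-generation exposure targets delayed-death apicoplast inhibitors.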
# SARS PLP yeast – SARS-CoV PLP inhibition in yeast; Potency, µM (top dose mostly 32.9 µM), for inactives: at the highest dose activity, positive = growth rescue, actives largely listed as activators; 330,000 tested, 0.19% active; S. cerevisiae expressing SARS-CoV PLpro, growth rescue; calls by dose curve; also: 0% is about no effect; nearly all actives have a fitted effect of over 55% in size
# NS1 inh – inhibitors of influenza NS1 protein function. Potency, µM (titrated, usually from 46.1 µM), without a hit: at the highest dose activity, positive = more growth. 270,000 tested, 0.4% active. AID 2326; calls by dose curve; also: actives are rising curves; nearly all actives have a fitted effect of over 50% in size
#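 Recovery from NS1-induced slow growth read by OD600 in budding yeast switched to galactose assay medium (pH 6.0, -URA) at 1:100 dilution. Compound 23 nl per well; the matching strain lacking NS1 serves as control.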
# Pf growth 48h – inhibits P. falciparum growth in the first generation, 48 h | 310,000 tested, 5.9% active | Potency, µM (titrated, usually from 28.7 µM), for the others: at the top dose activity change, negative = inhibition, most hits filed as inhibitors | P. falciparum luciferase growth in erythrocytes, 48 h; also: % is scaled to controls: 0 for no effect and ±100 for the full control effect
#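 A one-generation exposure of luciferase-tagged malaria parasites in RPMI 1640/Albumax erythrocyte culture, 37 C and 5% CO2. Inhibition is inferred from decreased luminescence after adding detection reagent.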
# * marks the source's active call; other numbers are inactive results; ? = inconclusive; . = no result shown. Unless noted, calls follow the shape of the dose curve; as a rule, active = well fitted inhibition curve with a large enough effect; inconclusive = small, poorly fitted or top-dose-only effect, or another doubt; inactive = no such curve, though single readings can be large or run the other way. Potency is read from the fitted curve at half-maximal effect.
SMILES,Pf growth 96h,SARS PLP yeast,NS1 inh,Pf growth 48h
O=C(CSc1nnc(NC(=O)C2CC2)s1)NCc1ccc(F)cc1,4%,-9%,2%,23%
CSc1ccccc1NC(=O)CN(C)CC(=O)NCC(=O)Nc1ccc(F)cc1,-2%,-7%,.,0%
COc1ccc(CC(=O)NNC(=O)c2nn(Cc3ccccc3)c(=O)c3ccccc23)cc1OC,?,1%,6%,3.3µM*
COc1ccc(CNC(=O)Cn2nnc3ccccc3c2=O)cc1,86%,3%,6%,90%
CC(C)(C)OC(=O)N[C@@H](Cc1ccccc1)[C@H](O)c1ccco1,-15%,0%,7%,29%
COC(CN(C(=O)CCl)C(C(=O)NC1CCCCC1)c1ccc(Cl)cc1)OC (stereo not drawn),2.9µM*,6%,3%,?
COCCCNC(=O)Cn1ncc2c(=O)oc3ccccc3c21,25%,-1%,6%,-2%
O=C(Nc1cccc(S(=O)(=O)N2CCOCC2)c1)c1cn(-c2ccccc2)nc1-c1ccccc1,10µM*,11%,-12%,-28%
COc1ccc(OC)c(NC(=O)c2sc3ncnc(N4CCN(c5ccccn5)CC4)c3c2C)c1,?,3%,0%,8.3µM*
CC(C)CC(=O)N1CCN(C(=O)c2ccc(F)cc2)CC1,13µM*,-4%,10%,13%
CCOc1ccc(N2C(=O)CC(SC(=NC)Nc3ccc(F)cc3)C2=O)cc1 (stereo not drawn),9.3µM*,22%,-12%,?
COCCNCCCCOc1ccccc1-c1ccccc1,35%,-10%,15%,?
O=C(O)C1CCCCC1C(=O)Nc1ccccc1C(=O)N1CCN(c2ccc(F)cc2)CC1 (stereo not drawn),29%,-1%,6%,0%
Cc1cc(C)n(-c2nnc(C)n2/N=C/c2cc(Br)ccc2OCc2ccccc2)n1,7%,-5%,-46%,4.7µM*
O=C(NCCCN1CCCC1=O)c1ccc([N+](=O)[O-])s1,?,.,.,10µM*
O=C(NC1CCS(=O)(=O)C1)c1cccs1 (stereo not drawn),238%,3%,8%,16%
CC1Cc2nc(SCC(=O)Nc3nc4ccccc4s3)n(C)c(=O)c2S1 (stereo not drawn),?,-22%,-12%,?
O=C(CSc1nc2ccccc2c2ccccc12)c1ccccc1,.,.,-3%,.
CCOC(=O)c1ccc(NC(=O)c2cccc(S(=O)(=O)N3CCOCC3)c2)cc1,4%,-2%,-9%,6.6µM*
C/C=C/c1ccc(OCC(=O)Nc2cc(S(=O)(=O)N3CCOCC3)ccc2N2CCCC2)c(OC)c1,?,-1%,.,13µM*
Cc1onc(-c2ccccc2)c1NC(=O)Nc1ccc(OC(F)F)cc1,4.7µM*,1%,-4%,6.6µM*
COc1ccc(NC(=O)CCSc2nc(C)cs2)cc1,-3%,2%,7%,84%
COc1ccc2nc(NC(=O)C3CCN(C(=O)c4ccc(F)cc4)CC3)sc2c1,9.3µM*,?,8%,?
COc1ccc(-n2c(SCC(=O)Nc3ccc(C(=O)O)cc3)nnc2-c2ccccc2)cc1OC,-5%,-1%,4%,16%
COc1cccc(OCc2cc(C(=O)NCc3cnc4ccccn34)no2)c1,?,-6%,8%,?
SMILES,Pf growth 96h,SARS PLP yeast,NS1 inh,Pf growth 48h
O=C(OCC(=O)N1CCCC1)c1cnc(Cl)c(Cl)c1,.,3%,.,.
Cc1cc(/C=N/NC(=O)C(=O)NCc2ccccn2)c(C)n1-c1ccccc1,18%,14%,2%,29%
O=C1c2ccccc2NC(c2ccccc2)N1Cc1ccco1 (stereo not drawn),-6%,-3%,5%,-14%
O=C(O)c1cccc(COc2ccccc2Cl)c1,.,-14%,-91%,14%
CC(=O)c1ccc(N2CCN(C(=O)CCS(=O)(=O)c3ccc4c(c3)CCN4C(C)=O)CC2)cc1,?,4%,-7%,13µM*
CCCCCCCCCCCCCCCCCCOCC(O)CO (stereo not drawn),?,.,.,-17%
CCN(CC)c1nc2c(c(=O)[nH]c(=O)n2C)n1CCOc1ccccc1,0.66µM*,2%,15%,0%
COc1cc(C(=S)N2CCN(C(c3ccccc3)c3ccccc3)CC2)cc(OC)c1O,9%,-1%,-22%,?
